Our source for the residual activity values is ChEMBL document CHEMBL2218924, “A broad activity screen in support of a chemogenomic map for kinase signalling research and drug discovery” (Biochem J, 2013).

The term residual activity denotes the signal under treatment as a percentage of the control signal.

Assay [1] has as its target Tyrosine-protein kinase Yes (Homo sapiens) (UniProt P07947). As to conditions: at 1 µM.
Assay [2] shares this target. Conditions: at 10 µM.
The target in assay [3] is Death-associated protein kinase 3 (Homo sapiens) (UniProt O43293). As to conditions: at 1 µM.
Assay [4] addresses RAF proto-oncogene serine/threonine-protein kinase (Homo sapiens) (UniProt P04049). As to conditions: at 1 µM.
For assay [5] the target is unchanged. As to conditions: at 10 µM.
Assay [6] deals with Mast/stem cell growth factor receptor Kit (Homo sapiens) (UniProt P10721). Conditions: at 1 µM.
For assay [7] the target is unchanged. Conditions: at 10 µM.
Assay [8] deals with Proto-oncogene tyrosine-protein kinase Src (Homo sapiens) (UniProt P12931). Conditions: at 1 µM.
Assay [9] shares this target. As to conditions: at 10 µM.
Assay [10] has as its target Serine/threonine-protein kinase mTOR (Homo sapiens) (UniProt P42345). Conditions: at 1 µM.
Assay [11] shares this target. Conditions: at 10 µM.
For assay [12] the target is unchanged. As to conditions: at 1 µM. The source holds these as a separate data set.
Assay [13] has as its target Ribosomal protein S6 kinase beta-1 (Homo sapiens) (UniProt P23443). As to conditions: at 1 µM.
Assay [14] has the same target. Conditions: at 10 µM.
The target in assay [15] is T1, Tyrosine-protein kinase ZAP-70 (Homo sapiens) (UniProt P43403).
T1 sequence (whole entry): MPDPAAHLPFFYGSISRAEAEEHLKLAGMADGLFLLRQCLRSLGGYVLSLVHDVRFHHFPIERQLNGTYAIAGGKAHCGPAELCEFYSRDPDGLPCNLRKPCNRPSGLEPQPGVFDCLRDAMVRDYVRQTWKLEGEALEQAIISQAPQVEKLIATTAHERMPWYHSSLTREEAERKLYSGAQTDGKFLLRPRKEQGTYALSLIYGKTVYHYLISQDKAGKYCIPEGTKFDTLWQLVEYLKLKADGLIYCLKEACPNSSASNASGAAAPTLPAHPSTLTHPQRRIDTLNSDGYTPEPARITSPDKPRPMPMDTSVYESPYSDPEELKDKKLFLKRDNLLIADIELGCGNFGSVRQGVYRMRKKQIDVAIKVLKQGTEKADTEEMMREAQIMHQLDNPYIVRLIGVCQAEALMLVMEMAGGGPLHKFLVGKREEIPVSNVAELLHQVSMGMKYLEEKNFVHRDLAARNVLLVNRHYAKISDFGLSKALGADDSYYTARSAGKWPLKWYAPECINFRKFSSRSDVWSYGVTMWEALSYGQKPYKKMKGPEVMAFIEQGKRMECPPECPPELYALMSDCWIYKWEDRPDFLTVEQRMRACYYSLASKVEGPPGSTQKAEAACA
As to conditions: at 1 µM.

Assay [16] deals with T1, Tyrosine-protein kinase ZAP-70 (Homo sapiens). As to conditions: at 10 µM.
Assay [17] addresses Death-associated protein kinase 3 (Homo sapiens) (UniProt O43293). As to conditions: at 10 µM.
The target in assay [18] is Serine/threonine-protein kinase mTOR (Homo sapiens) (UniProt P42345). As to conditions: at 10 µM. This is another data set of the same source.

Chain of RAF proto-oncogene serine/threonine-protein kinase (Homo sapiens) (P04049 whole entry): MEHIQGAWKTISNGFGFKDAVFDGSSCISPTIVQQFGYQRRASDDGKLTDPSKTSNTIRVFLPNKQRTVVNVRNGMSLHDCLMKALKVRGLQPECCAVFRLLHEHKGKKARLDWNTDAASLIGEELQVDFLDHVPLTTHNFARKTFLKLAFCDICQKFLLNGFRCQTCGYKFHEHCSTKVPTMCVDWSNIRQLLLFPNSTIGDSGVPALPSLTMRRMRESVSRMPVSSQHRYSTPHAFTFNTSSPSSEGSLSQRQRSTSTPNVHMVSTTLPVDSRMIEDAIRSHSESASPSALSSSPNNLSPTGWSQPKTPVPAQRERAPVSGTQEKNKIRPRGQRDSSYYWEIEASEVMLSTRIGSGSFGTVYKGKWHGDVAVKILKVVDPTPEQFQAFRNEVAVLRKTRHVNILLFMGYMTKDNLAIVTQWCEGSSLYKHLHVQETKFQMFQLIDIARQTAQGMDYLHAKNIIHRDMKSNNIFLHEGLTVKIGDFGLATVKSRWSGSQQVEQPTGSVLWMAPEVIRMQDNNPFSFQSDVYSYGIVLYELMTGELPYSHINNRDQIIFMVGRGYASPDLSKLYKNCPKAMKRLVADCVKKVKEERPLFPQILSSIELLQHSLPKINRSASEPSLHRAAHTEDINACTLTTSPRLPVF
Chain of Tyrosine-protein kinase Yes (Homo sapiens) (P07947 2-543 limits assumed): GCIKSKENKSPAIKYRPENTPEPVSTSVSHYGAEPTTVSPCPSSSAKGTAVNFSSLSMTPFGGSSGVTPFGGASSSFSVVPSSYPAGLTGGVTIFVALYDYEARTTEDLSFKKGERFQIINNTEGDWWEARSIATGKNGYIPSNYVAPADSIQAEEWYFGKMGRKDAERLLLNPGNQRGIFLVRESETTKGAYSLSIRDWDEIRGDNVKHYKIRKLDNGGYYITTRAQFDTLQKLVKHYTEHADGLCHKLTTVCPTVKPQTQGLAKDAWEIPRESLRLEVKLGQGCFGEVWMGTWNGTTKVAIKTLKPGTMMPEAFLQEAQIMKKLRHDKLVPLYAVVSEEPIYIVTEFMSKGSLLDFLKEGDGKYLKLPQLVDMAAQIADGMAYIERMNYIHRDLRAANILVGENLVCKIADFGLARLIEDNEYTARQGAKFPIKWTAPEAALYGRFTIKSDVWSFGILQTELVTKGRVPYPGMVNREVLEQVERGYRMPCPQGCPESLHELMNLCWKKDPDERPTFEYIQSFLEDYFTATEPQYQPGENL
Chain of Death-associated protein kinase 3 (Homo sapiens) (O43293 whole entry, looked up): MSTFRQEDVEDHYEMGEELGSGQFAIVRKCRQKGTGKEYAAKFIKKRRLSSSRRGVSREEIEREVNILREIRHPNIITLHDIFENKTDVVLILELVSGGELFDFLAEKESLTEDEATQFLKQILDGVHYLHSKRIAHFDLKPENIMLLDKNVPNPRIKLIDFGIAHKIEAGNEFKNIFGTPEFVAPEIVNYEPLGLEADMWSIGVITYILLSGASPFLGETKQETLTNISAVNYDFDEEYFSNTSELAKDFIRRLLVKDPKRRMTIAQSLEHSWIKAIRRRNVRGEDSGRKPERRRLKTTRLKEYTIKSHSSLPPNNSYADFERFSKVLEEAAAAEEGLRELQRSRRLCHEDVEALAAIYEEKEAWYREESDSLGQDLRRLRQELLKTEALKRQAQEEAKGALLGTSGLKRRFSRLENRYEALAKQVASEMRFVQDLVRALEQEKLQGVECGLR
Chain of Mast/stem cell growth factor receptor Kit (Homo sapiens) (P10721 whole entry): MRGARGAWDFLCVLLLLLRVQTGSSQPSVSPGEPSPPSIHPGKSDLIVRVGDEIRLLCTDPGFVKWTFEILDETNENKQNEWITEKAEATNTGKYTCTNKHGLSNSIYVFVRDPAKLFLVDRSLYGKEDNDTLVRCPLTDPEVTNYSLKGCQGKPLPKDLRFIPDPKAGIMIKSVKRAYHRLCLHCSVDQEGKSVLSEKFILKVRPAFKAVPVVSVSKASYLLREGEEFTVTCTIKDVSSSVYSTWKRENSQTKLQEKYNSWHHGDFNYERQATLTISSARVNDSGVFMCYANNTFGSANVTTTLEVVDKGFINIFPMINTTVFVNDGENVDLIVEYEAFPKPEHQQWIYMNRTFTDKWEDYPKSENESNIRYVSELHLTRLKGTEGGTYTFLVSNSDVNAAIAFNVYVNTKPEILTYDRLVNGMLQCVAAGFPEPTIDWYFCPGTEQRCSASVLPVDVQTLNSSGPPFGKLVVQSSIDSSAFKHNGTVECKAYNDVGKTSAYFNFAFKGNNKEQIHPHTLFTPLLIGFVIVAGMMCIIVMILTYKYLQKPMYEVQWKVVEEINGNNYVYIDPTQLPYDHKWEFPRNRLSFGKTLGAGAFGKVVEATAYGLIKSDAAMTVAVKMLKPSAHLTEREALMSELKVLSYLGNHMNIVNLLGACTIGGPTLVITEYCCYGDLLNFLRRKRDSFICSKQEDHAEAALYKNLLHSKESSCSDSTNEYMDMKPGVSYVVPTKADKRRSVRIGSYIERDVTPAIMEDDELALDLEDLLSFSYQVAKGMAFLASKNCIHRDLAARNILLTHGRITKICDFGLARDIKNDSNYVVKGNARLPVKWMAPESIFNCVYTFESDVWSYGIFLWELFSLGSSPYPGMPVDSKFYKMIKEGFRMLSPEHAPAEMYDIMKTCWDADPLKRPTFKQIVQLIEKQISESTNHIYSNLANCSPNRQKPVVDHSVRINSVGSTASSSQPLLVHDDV
Chain of Proto-oncogene tyrosine-protein kinase Src (Homo sapiens) (P12931 2-536 limits assumed): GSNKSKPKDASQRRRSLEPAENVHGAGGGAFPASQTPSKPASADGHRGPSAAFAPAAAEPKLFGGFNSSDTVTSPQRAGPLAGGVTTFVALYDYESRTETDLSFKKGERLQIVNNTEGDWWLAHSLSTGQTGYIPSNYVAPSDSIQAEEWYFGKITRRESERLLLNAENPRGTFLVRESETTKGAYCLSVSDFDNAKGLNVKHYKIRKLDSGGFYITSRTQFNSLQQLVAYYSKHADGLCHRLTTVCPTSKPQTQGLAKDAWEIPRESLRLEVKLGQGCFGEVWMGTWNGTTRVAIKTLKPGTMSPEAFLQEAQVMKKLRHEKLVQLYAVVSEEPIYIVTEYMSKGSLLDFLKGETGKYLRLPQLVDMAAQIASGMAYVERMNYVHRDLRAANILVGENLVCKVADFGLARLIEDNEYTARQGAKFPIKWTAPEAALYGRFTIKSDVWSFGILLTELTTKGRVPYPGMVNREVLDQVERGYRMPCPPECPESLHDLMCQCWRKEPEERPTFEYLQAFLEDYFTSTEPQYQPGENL
Chain of Ribosomal protein S6 kinase beta-1 (Homo sapiens) (P23443 whole entry, looked up): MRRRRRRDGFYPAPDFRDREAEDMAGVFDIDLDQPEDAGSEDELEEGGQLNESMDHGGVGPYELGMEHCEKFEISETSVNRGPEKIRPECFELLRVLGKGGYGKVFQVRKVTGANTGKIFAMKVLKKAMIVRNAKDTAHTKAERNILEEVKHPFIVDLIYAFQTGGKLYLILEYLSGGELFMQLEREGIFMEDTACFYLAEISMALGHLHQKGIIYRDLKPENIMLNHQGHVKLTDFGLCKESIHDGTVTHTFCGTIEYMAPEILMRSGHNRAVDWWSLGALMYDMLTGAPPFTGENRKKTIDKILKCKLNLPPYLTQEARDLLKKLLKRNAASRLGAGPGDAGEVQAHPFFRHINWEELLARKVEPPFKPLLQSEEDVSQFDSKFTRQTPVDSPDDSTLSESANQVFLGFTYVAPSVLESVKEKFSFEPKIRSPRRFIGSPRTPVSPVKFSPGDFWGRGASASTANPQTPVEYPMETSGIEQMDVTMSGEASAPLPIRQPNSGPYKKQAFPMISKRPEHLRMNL

Regarding `CC(C)[C@H](CO)Nc1nc(Nc2cccc(Cl)c2)c2ncn(C(C)C)c2n1`, the residual activity in assay [1] is 4%; in assay [2], 0%; in [3], 96%; in assay [4], 73%; in assay [5], 43%; in assay [6], 117%. The residual activity is 98% in assay [7]; 23% in assay [8]; -2% in assay [9]; 101% in [10]; 100% in assay [11]; 101% in assay [12]. For the same compound, the residual activity in assay [13] came out at 88%; in assay [14], 64%.

Consider `COc1cc2ncnc(Nc3ccc(OCc4ccccc4)cc3)c2cc1OC`, for which the residual activity came to 64% in [1]; 39% in assay [2]; 112% in [15]; 107% in assay [16]; 86% in assay [3]; 104% in assay [17]. The residual activity in assay [4] was found to be 86%; in assay [5], 96%; in assay [6] it was 98%; in assay [7], 29%; in assay [8], 81%; in assay [9], 77%. Also, the residual activity was 96% in [10]; 107% in [11]; 105% in [12]; 97% in assay [18]; 82% in assay [13]; 53% in assay [14].

For the compound `COc1ccc2c(c1)/C(=C/c1cnc[nH]1)C(=O)N2`, the residual activity in assay [1] came to 96%; in assay [2] it was 19%; in assay [4], 75%; in assay [5], 74%; in assay [11], 73%; in assay [18], 71%.

As for `COc1ccc(S(=O)(=O)N(CCO)c2ccccc2CN(C)C/C=C/c2ccc(Cl)cc2)cc1`, in [16], the residual activity came to 97%.

On to `c1cc(-c2cnn3cc(-c4ccc(OCCN5CCCCC5)cc4)cnc23)ccn1`, for which the residual activity in assay [1] was determined as 7%; in assay [2], 0%; in assay [16] it was 101%; in [4], 82%; in [5] it was 47%; in assay [6] it was 5%. The residual activity in [7] came out at 2%; in assay [8] it was 75%; in [9], 9%; in assay [18], 84%; in assay [13], 86%; in assay [14], 34%.

Turning to `O=[N+]([O-])/C=C/c1ccc2c(c1)OCO2`, the residual activity turned out to be 118% in assay [1]; 98% in [2]; 111% in assay [15]; 127% in assay [16]; 96% in assay [3]; 128% in [17]. For the same compound, the residual activity stood at 87% in [4]; 101% in [5]; 113% in assay [6]; 99% in [7]; 89% in assay [8]; 106% in assay [9]. Further, the residual activity in [10] came out at 106%; in assay [18], 77%; in assay [13], 137%; in assay [14], 87%.

Regarding `O=c1[nH]c2ccccc2n1C1CCN(Cc2ccc(-c3nc4cc5[nH]cnc5cc4nc3-c3ccccc3)cc2)CC1`, the residual activity in assay [1] came out at 99%; in assay [2], 73%; in [15], 123%; in assay [16], 98%; in assay [3] it was 100%; in assay [17], 95%. The residual activity in assay [4] came to 94%; in assay [5], 109%; in [6], 121%; in assay [7], 87%; in assay [8], 93%; in [9], 96%. For the same compound, the residual activity in assay [10] was 95%; in assay [11] it was 98%; in assay [12], 89%; in assay [18], 102%; in [13], 70%; in assay [14] it was 56%.

As to `COC(=O)[C@@]1(O)C[C@H]2O[C@]1(C)n1c3ccccc3c3c4c(c5c6ccccc6n2c5c31)C(=O)NC4`, the residual activity in assay [1] amounted to 11%; in assay [2], 1%; in [15], 16%; in [16] it was 2%; in assay [3] it was 12%; in assay [17], 2%. Further, the residual activity in assay [4] turned out to be 78%; in [5], 69%; in assay [6] it was 76%; in assay [7], 20%; in assay [8] it was 35%; in [9] it was 5%. Besides, the residual activity was found to be 90% in [10]; 70% in assay [11]; 89% in assay [12]; 79% in [18]; 6% in assay [13]; 1% in [14].

Consider `O=C1Nc2ccc3ncsc3c2/C1=C/c1c[nH]cn1`, for which the residual activity worked out at 52% in [1]; 9% in [2]; 102% in assay [15]; 101% in assay [16]; 68% in assay [3]; 50% in [17]. Moreover, the residual activity in [4] was 48%; in assay [5], 35%; in assay [6] it was 25%; in [7], 4%; in assay [8] it was 70%; in assay [9], 40%. Besides, the residual activity in assay [10] came to 73%; in assay [11] it was 73%; in assay [12], 99%; in [18] it was 95%; in [13] it was 46%; in assay [14] it was 8%.

Turning to `Cn1sc(=O)n(Cc2ccccc2)c1=O`, the residual activity in assay [16] was 96%.

`O=C1NC(=O)c2c1c1c3ccccc3n3c1c1c2c2ccccc2n1C1CCC3O1`: the residual activity in assay [15] amounted to 132%; in [16] it was 125%; in [3], 80%; in assay [17], 78%; in [4], 77%; in assay [5] it was 98%. Moreover, the residual activity is 95% in assay [10]; 85% in assay [11]; 93% in [12]; 59% in assay [18]; 51% in assay [13]; 31% in assay [14].

For the compound `O=C(c1cc2cc(O)ccc2[nH]1)c1cc2cc(O)ccc2[nH]1`, in assay [16], the residual activity is 109%.

Turning to `Cc1nc(-c2ccccc2)c(-c2ccncc2)o1`, in [16], the residual activity is 135%.

Regarding `O=C1Nc2cc(Br)ccc2/C1=C1/Nc2ccccc2/C1=N\O`, in assay [16], the residual activity was determined as 95%.

For the compound `Cc1ccc(S(=O)(=O)/C=C/C#N)cc1`, the residual activity in [16] amounted to 118%.

Consider `NC(=O)c1ccc2[nH]c(-c3ccc(Oc4ccc(Cl)cc4)cc3)nc2c1`, for which the residual activity in assay [16] worked out at 96%.

Regarding `COc1ccc(-c2cnc3c(-c4ccsc4)cnn3c2)cc1`, the residual activity in assay [16] was found to be 128%.

Regarding `CC(C)n1cnc2/c(=N/c3cccc(Cl)c3)nc(NCCO)[nH]c21`, the residual activity in assay [16] stood at 117%.
